Laboratory results published in the supplement of paper PMC10849652.
The full data set covers some 8,800 targets. This sample favours those with a hit. About 0.5% of all pairs of compound and target were hits.

Each target was assayed with CCn1cc(-c2ccnc3[nH]c(-c4cccc(CN(C)C)c4)cc23)c(-c2ccc(NC(=O)N(C)C)cc2)n1 (assay: log2 fold change, soluble protein after heating vs DMSO (PISA); higher = thermal stabilisation; K562 lysate, 10 uM; active = over 0.2 and 3.5 SD of the protein, either way, in both replicates (recomputed)).
Procedure, shortened: (§1)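 Soluble protein was defined as the supernatant remaining after 21,000xg for 90 min, following pooling of heated aliquots and adjustment to 0.5% NP-40 at 4°C. Before that, crude K562 extract at 1 mg/mL protein in PBS pH 7.4 with 1 mM MgCl2 was treated with 10 μM compound for 30 min and heated for 3 min across 48°C-58°C. Quantification used TMTpro 16plex LC-MS/MS with channel sums equalised, and values are log-two fold changes in thermal stability relative to solvent controls from duplicates.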

Chain of UniProt Q9H4E7 (Q9H4E7 whole entry, looked up): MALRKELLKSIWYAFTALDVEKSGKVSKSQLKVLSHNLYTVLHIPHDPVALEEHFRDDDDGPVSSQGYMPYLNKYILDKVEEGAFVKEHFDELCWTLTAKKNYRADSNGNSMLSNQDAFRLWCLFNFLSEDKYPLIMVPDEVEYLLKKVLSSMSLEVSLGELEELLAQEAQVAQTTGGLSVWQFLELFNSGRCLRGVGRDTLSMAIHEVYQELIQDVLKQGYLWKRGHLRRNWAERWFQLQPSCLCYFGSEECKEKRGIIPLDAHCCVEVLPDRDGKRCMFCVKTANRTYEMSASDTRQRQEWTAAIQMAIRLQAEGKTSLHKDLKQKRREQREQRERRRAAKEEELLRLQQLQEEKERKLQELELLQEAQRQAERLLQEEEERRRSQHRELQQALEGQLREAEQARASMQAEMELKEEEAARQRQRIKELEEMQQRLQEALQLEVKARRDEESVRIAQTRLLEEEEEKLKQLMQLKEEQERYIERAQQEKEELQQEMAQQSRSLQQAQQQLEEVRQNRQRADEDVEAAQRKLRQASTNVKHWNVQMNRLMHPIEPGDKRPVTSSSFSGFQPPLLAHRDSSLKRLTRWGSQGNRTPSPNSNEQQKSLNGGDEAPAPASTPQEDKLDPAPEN
Chain of UniProt O60610 (O60610 whole entry, looked up): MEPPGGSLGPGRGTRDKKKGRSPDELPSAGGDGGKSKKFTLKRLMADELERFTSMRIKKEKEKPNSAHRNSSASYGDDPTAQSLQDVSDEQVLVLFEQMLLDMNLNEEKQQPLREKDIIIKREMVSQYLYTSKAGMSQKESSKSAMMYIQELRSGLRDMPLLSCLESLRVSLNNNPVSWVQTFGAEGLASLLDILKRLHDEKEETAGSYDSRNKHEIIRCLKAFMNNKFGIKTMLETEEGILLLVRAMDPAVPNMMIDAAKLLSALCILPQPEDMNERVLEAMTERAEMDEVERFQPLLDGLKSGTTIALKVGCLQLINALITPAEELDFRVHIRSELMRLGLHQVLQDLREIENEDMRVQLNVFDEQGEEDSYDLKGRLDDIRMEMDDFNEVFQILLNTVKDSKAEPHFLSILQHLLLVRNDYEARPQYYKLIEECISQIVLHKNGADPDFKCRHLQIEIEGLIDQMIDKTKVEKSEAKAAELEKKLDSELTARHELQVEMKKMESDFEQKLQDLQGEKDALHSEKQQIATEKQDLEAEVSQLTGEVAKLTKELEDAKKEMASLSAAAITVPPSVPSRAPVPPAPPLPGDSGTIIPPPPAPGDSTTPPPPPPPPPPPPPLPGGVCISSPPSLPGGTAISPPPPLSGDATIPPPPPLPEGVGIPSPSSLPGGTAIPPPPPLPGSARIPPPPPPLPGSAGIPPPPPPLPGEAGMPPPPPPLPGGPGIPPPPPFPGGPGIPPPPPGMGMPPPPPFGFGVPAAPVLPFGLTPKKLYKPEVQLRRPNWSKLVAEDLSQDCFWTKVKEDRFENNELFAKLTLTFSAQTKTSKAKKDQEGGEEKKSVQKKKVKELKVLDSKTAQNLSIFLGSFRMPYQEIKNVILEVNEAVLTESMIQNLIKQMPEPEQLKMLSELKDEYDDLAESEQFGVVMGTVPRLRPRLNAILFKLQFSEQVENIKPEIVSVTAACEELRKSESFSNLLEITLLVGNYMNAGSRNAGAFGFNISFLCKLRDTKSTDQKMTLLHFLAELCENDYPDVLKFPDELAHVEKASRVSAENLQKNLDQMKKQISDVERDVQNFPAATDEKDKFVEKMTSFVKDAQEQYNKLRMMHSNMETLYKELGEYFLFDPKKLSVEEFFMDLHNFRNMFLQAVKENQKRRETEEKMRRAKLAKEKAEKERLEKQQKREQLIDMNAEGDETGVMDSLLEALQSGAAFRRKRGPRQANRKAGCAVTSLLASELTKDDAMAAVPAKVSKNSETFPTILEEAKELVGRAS
Chain of UniProt Q6P3S1 (Q6P3S1 whole entry, looked up): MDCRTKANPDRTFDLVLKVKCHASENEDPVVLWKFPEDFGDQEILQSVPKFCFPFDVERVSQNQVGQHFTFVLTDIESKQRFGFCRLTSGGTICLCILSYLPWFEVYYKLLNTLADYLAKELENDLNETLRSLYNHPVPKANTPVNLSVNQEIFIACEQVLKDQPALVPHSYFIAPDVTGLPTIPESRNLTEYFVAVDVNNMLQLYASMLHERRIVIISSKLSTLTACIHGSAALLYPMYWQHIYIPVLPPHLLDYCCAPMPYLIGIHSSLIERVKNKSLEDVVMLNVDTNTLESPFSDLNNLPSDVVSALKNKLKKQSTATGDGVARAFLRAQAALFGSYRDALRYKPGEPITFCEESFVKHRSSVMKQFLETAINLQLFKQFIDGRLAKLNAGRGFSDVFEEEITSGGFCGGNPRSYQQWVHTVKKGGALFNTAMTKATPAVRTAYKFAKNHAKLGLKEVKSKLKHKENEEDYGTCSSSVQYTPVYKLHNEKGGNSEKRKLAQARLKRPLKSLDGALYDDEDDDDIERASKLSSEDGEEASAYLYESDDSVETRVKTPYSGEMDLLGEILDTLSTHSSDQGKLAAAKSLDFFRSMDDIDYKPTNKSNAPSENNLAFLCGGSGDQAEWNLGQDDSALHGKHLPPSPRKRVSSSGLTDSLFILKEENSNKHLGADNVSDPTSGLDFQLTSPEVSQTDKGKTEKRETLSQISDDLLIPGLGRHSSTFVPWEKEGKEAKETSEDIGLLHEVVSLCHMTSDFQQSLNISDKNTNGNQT
Chain of UniProt Q9H467 (Q9H467 whole entry, looked up): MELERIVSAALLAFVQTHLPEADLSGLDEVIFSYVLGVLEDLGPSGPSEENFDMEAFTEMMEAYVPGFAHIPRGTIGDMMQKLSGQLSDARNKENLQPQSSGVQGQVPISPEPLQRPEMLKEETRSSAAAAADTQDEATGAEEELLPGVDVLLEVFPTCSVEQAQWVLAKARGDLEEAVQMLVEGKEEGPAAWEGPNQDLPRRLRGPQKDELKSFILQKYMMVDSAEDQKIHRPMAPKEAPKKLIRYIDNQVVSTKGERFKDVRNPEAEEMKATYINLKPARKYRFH
Chain of UniProt O75208 (O75208 whole entry, looked up): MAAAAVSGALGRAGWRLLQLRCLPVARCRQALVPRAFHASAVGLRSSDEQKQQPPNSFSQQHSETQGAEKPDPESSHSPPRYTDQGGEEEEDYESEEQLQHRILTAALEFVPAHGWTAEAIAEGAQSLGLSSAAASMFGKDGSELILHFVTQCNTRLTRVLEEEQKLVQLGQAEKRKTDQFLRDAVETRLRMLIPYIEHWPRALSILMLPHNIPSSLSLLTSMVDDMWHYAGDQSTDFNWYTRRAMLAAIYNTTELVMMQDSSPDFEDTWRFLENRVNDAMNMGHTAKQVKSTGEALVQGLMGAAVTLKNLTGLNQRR
Chain of UniProt P51790 (P51790 whole entry, looked up): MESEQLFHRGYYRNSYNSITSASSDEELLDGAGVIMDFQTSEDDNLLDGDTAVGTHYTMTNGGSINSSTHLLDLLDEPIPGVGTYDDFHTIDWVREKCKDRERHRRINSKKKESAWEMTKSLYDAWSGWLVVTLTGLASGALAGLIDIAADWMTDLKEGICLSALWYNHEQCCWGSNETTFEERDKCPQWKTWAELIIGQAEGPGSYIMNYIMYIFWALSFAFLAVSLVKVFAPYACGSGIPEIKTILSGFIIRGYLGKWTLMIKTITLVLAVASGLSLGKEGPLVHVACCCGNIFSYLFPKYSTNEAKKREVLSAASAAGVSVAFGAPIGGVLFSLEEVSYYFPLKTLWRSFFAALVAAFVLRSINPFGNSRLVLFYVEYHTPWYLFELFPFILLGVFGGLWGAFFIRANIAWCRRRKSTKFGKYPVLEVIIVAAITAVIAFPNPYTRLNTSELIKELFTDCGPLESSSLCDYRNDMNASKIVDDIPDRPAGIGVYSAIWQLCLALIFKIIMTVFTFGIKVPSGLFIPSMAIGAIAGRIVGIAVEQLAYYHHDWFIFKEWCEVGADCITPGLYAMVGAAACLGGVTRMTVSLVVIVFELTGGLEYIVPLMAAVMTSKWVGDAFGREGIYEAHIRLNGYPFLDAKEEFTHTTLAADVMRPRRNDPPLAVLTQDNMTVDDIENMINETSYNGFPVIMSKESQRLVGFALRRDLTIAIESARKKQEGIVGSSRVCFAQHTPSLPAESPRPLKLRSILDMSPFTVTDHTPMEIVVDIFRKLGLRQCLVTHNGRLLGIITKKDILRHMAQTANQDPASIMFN
Chain of UniProt Q92466 (Q92466 whole entry, looked up): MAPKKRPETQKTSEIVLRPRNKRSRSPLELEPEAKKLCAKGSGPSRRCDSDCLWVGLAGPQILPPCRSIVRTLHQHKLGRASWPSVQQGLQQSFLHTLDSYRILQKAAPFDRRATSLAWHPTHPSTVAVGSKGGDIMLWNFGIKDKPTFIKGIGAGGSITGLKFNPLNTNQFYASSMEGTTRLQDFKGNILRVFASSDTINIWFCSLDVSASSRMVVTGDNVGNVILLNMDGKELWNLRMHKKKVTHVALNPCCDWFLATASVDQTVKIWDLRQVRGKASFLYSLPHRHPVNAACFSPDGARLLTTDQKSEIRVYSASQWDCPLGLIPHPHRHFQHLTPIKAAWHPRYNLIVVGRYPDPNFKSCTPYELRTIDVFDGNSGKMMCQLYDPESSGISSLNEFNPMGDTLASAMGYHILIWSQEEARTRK
Chain of UniProt P24311 (P24311 whole entry, looked up): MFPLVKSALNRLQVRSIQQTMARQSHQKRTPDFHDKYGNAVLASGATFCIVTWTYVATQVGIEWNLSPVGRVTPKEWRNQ
Chain of UniProt Q6P3W2 (Q6P3W2 whole entry, looked up): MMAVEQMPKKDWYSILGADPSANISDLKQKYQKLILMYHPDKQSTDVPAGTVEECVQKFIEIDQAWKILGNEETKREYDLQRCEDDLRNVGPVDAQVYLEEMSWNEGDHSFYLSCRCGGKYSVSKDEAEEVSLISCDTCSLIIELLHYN
Chain of UniProt P61024 (P61024 whole entry, looked up): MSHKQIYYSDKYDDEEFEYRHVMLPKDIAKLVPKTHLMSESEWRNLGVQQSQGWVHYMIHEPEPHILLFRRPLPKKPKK

DIAPH1 (UniProt O60610) was tested. Which log2 fold change did it give?
The log2 fold change was 0.091 (inactive).

For COQ9 (UniProt O75208), which log2 fold change is on record?
Its log2 fold change is 0.015 (inactive).

For DENND1B (UniProt Q6P3S1), which log2 fold change is on record?
Its log2 fold change is 0.022 (inactive).

With DOCK10 (UniProt Q96BY6) as the target, how does the log2 fold change read?
The log2 fold change was -0.747 (active).

With DEF6 (UniProt Q9H4E7) as the target, how does the log2 fold change read?
Its log2 fold change is -0.071 (inactive).

Which log2 fold change does the source give for CLCN3 (UniProt P51790) here?
Its log2 fold change is 0.009 (inactive).

DIAPH1 (UniProt H9KV28) was tested. Which log2 fold change did it give?
Its log2 fold change is -0.07 (inactive).

With CUEDC2 (UniProt Q9H467) as the target, how does the log2 fold change read?
Its log2 fold change is 0.694 (active).

With DNAH5 (UniProt Q8TE73) as the target, how does the log2 fold change read?
The log2 fold change was -0.481 (active).

CLASP2 (UniProt O75122) was tested. Which log2 fold change did it give?
The log2 fold change was -0.077 (inactive).

Each target was assayed with CN1CCC(CNc2ccc3ncc(-c4cccc(OC(F)(F)F)c4)n3n2)CC1 in the same assay as above.
Procedure, shortened: as §1

With DHFR (UniProt P00374) as the target, how does the log2 fold change read?
The log2 fold change was -0.019 (inactive).

How did the log2 fold change turn out when COG4 (UniProt Q9H9E3) was run?
The log2 fold change was -0.125 (inactive).

For COASY isoform 2 (UniProt Q13057), which log2 fold change is on record?
Its log2 fold change is 0.038 (inactive).

For DDX4 (UniProt Q9NQI0), which log2 fold change is on record?
The log2 fold change was 0 (inactive).

How did the log2 fold change turn out when COG5 isoform 2 (UniProt Q9UP83) was run?
Its log2 fold change is 0.01 (inactive).

With COX7B (UniProt P24311) as the target, how does the log2 fold change read?
Its log2 fold change is -0.013 (inactive).

For CSNK1A1 (UniProt P48729), which log2 fold change is on record?
Its log2 fold change is 0.171 (inactive).

With DLG3 isoform 2 (UniProt Q92796) as the target, how does the log2 fold change read?
Its log2 fold change is 0.038 (inactive).

How did the log2 fold change turn out when CUX1 isoform 2 (UniProt Q13948) was run?
The log2 fold change was -0.34 (inactive).

For DCTN1 isoform 4 (UniProt Q14203), which log2 fold change is on record?
Its log2 fold change is 0.121 (inactive).

How did the log2 fold change turn out when DDAH1 (UniProt O94760) was run?
Its log2 fold change is -0.051 (inactive).

Which log2 fold change does the source give for CSNK1G3 (UniProt Q9Y6M4) here?
Its log2 fold change is 0.065 (inactive).

Which log2 fold change does the source give for CUX1 isoform 3 (UniProt P39880) here?
Its log2 fold change is -0.152 (inactive).

For CINP isoform 3 (UniProt Q9BW66), which log2 fold change is on record?
Its log2 fold change is 0.189 (inactive).

With CNNM2 (UniProt Q9H8M5) as the target, how does the log2 fold change read?
The log2 fold change was 0.036 (inactive).

How did the log2 fold change turn out when CNTN4 (UniProt Q8IWV2) was run?
The log2 fold change was 0.128 (inactive).

For DNAJC24 (UniProt Q6P3W2), which log2 fold change is on record?
Its log2 fold change is -0.309 (active).

For DNAH10 (UniProt Q8IVF4), which log2 fold change is on record?
Its log2 fold change is 0.139 (inactive).

For COQ8A (UniProt Q8NI60), which log2 fold change is on record?
The log2 fold change was 0.573 (active).

For CNOT4 isoform 9 (UniProt O95628), which log2 fold change is on record?
The log2 fold change was 0.22 (inactive).

Which log2 fold change does the source give for CKS1B (UniProt P61024) here?
Its log2 fold change is -0.268 (inactive).

Which log2 fold change does the source give for DDB2 (UniProt Q92466) here?
Its log2 fold change is 0.019 (inactive).

How did the log2 fold change turn out when DIAPH1 (UniProt O60610) was run?
Its log2 fold change is -0.042 (inactive).

With COQ9 (UniProt O75208) as the target, how does the log2 fold change read?
Its log2 fold change is -0.066 (inactive).

Which log2 fold change does the source give for CSNK1D (UniProt P48730) here?
The log2 fold change was 0.255 (inactive).

For DENND1B (UniProt Q6P3S1), which log2 fold change is on record?
The log2 fold change was -0.024 (inactive).

DOCK10 (UniProt Q96BY6) was tested. Which log2 fold change did it give?
The log2 fold change was 0.387 (inactive).

For DEF6 (UniProt Q9H4E7), which log2 fold change is on record?
Its log2 fold change is 0.049 (inactive).

With CLCN3 (UniProt P51790) as the target, how does the log2 fold change read?
The log2 fold change was 0.004 (inactive).

For DIAPH1 (UniProt H9KV28), which log2 fold change is on record?
Its log2 fold change is 0.153 (inactive).

With CUEDC2 (UniProt Q9H467) as the target, how does the log2 fold change read?
Its log2 fold change is -0.07 (inactive).

With DNAH5 (UniProt Q8TE73) as the target, how does the log2 fold change read?
The log2 fold change was 0.122 (inactive).

Which log2 fold change does the source give for CLASP2 (UniProt O75122) here?
Its log2 fold change is 0.073 (inactive).

These targets were tested with CN1CCN(CCOc2cc(OC3CCOCC3)c3c(Nc4c(Cl)ccc5c4OCO5)ncnc3c2)CC1 [saracatinib] in the same assay as above.
Procedure, shortened: as §1

DHFR (UniProt P00374) was tested. Which log2 fold change did it give?
Its log2 fold change is -0.008 (inactive).

How did the log2 fold change turn out when COG4 (UniProt Q9H9E3) was run?
Its log2 fold change is 0.055 (inactive).

Which log2 fold change does the source give for COASY isoform 2 (UniProt Q13057) here?
Its log2 fold change is 0.021 (inactive).

How did the log2 fold change turn out when DDX4 (UniProt Q9NQI0) was run?
The log2 fold change was -0.027 (inactive).

Which log2 fold change does the source give for COG5 isoform 2 (UniProt Q9UP83) here?
Its log2 fold change is 0.057 (inactive).

For COX7B (UniProt P24311), which log2 fold change is on record?
The log2 fold change was -0.062 (inactive).

For CSNK1A1 (UniProt P48729), which log2 fold change is on record?
Its log2 fold change is 0.02 (inactive).

With DLG3 isoform 2 (UniProt Q92796) as the target, how does the log2 fold change read?
Its log2 fold change is 0.004 (inactive).

CUX1 isoform 2 (UniProt Q13948) was tested. Which log2 fold change did it give?
Its log2 fold change is -0.054 (inactive).

DCTN1 isoform 4 (UniProt Q14203) was tested. Which log2 fold change did it give?
Its log2 fold change is 0.123 (inactive).

For DDAH1 (UniProt O94760), which log2 fold change is on record?
Its log2 fold change is -0.308 (active).

How did the log2 fold change turn out when CSNK1G3 (UniProt Q9Y6M4) was run?
The log2 fold change was 0.043 (inactive).

For CUX1 isoform 3 (UniProt P39880), which log2 fold change is on record?
Its log2 fold change is 0.018 (inactive).

For CINP isoform 3 (UniProt Q9BW66), which log2 fold change is on record?
Its log2 fold change is 0.047 (inactive).

How did the log2 fold change turn out when CNNM2 (UniProt Q9H8M5) was run?
Its log2 fold change is -0.039 (inactive).

For DNAJC24 (UniProt Q6P3W2), which log2 fold change is on record?
The log2 fold change was -0.013 (inactive).

With DNAH10 (UniProt Q8IVF4) as the target, how does the log2 fold change read?
The log2 fold change was 0.022 (inactive).

How did the log2 fold change turn out when COQ8A (UniProt Q8NI60) was run?
Its log2 fold change is 0.697 (active).

For CNOT4 isoform 9 (UniProt O95628), which log2 fold change is on record?
The log2 fold change was 0.1 (inactive).

How did the log2 fold change turn out when CKS1B (UniProt P61024) was run?
Its log2 fold change is 0.044 (inactive).

For DDB2 (UniProt Q92466), which log2 fold change is on record?
The log2 fold change was -0.022 (inactive).

DIAPH1 (UniProt O60610) was tested. Which log2 fold change did it give?
The log2 fold change was -0.006 (inactive).

Which log2 fold change does the source give for COQ9 (UniProt O75208) here?
The log2 fold change was -0.001 (inactive).

Which log2 fold change does the source give for CSNK1D (UniProt P48730) here?
Its log2 fold change is -0.039 (inactive).

Which log2 fold change does the source give for DENND1B (UniProt Q6P3S1) here?
The log2 fold change was -0.018 (inactive).

How did the log2 fold change turn out when DOCK10 (UniProt Q96BY6) was run?
Its log2 fold change is 0.001 (inactive).

Which log2 fold change does the source give for DEF6 (UniProt Q9H4E7) here?
The log2 fold change was 0.07 (inactive).

Which log2 fold change does the source give for CNIH4 (UniProt Q9P003) here?
The log2 fold change was 0.021 (inactive).

Which log2 fold change does the source give for CLCN3 (UniProt P51790) here?
The log2 fold change was 0.01 (inactive).

Which log2 fold change does the source give for CUEDC2 (UniProt Q9H467) here?
Its log2 fold change is 0.002 (inactive).

Which log2 fold change does the source give for DNAH5 (UniProt Q8TE73) here?
The log2 fold change was 0.007 (inactive).
